KB-3-1 tox: kills parental KB-3-1 adenocarcinoma cells | KB-3-1 viability, CellTiter-Glo ATP luminescence, 72 h | Potency, µM (top dose mostly 46.1 µM), usual class: cytotoxic | 1.4% of 400,000 active | AID 1347075; note: % is set by controls: 0 for no effect and ±100 for the full control effect; nearly all actives have a fitted effect of over 60% in size
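72 h, 37 °C compound treatment of KB-3-1 parental cells; CellTiter-Glo added, 10 min, luminescence read. Data corrected against DMSO-only plates and normalized before curve fitting.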
HT1080NT lethal: kills 2HG-producing HT-1080-NT fibrosarcoma cells | HT-1080-NT fibrosarcoma viability, CellTiter-Glo ATP luminescence, 48 h | Potency, µM (series often up to 46.1 µM), without a hit: at the top dose activity, negative = less viability, hits mostly cytotoxic | 1.6% of 360,000 active;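 note: NT is the 2HG producing partner of a matched IDH1 knockdown line; 0% = DMSO-treated cells and -100% = media-only wells without cells; nearly all actives have a fitted effect of over 55% in size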
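750 cells/well, RPMI + 5% FBS; 2 h settle, compound pin-transfer, 48 h at 37 degrees C. CellTiter-Glo 10 min RT, luminescence. Normalized to DMSO and media-only wells.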
MCF10A rerep: induces DNA re-replication in MCF 10a normal breast cells; AID 624296; Potency, µM (titrated, usually from 46.1 µM), without a hit: at the top dose activity, positive = re-replication, actives largely listed as activators; 2.9% of 350,000 active; MCF 10A DNA re-replication, Hoechst nuclear intensity, 48 h; note: % of control where 0% means no effect; nearly all actives have a fitted effect of over 50% in size
HT1080 IDH1KD tx: HT-1080 IDH1 knockdown cell toxicity (counter line). Potency, µM (doses to about 46.1 µM), for the others: top-dose activity, negative = toxicity, actives largely listed as cytotoxic. HT-1080 IDH1 knockdown viability, ATP luminescence, 48 h. 2% of 360,000 active;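 note: 0% = DMSO wells and -100% = cell-free medium wells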
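Using the IDH1-knockdown HT-1080 line run in the same batch and compound series as the NT line, viability after 48 h at 37 °C was determined by CellTiter-Glo luminescence and expressed as % activity.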
KB-V1 cytotox: kills drug-selected multidrug resistant KB-V1 cells | KB-V1 MDR cells viability, CellTiter-Glo, 72 h | Potency, µM (top dose mostly 46.1 µM), most hits filed as cytotoxic | 3.4% of 400,000 active; note: % is set by controls: 0 for no effect and ±100 for the full control effect; nearly all actives have a fitted effect of over 60% in size
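KB-V1 MDR subline cells in DMEM (phenol-red free, 10% FBS) exposed to compounds in qHTS concentration series for 72 h at 37 degrees C. Viability read by CellTiter-Glo luminescence; concentration-effect curves fitted after normalization and correction.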
SW480 rerep: DNA re-replication induction in SW480 cells | Potency, µM (doses to about 46.1 µM), for the others: at the highest dose re-replication activation, usual class: activators | AID 624297 | SW480 DNA re-replication, Hoechst DNA content imaging, 48 h | 1.8% of 340,000 active; note: % of control where 0% means no effect; nearly all actives have a fitted effect of over 55% in size
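DNA re-replication was detected as more nuclei of elevated Hoechst intensity after 48 hr exposure to compound (23 nL pinned per well of 250 cells).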
Starred values were filed as active, the others as inactive; i = inactive; ? = inconclusive; · = no result given; ! = not active in a repeat; [ ] = another dose, or the depositor's remark. Hits are enriched below; roughly 7.9% of the tested compounds scored in any of these assays. Calls come from the whole dose curve; as a rule, active = well fitted curve in the direction sought with a large enough effect; inconclusive = small, poorly fitted or top-dose-only effect, or another doubt; inactive = no such curve, though single readings can be large; an effect the other way counts as inactive or inconclusive. Potency is the fitted concentration of half-maximal effect.

SMILES	KB-3-1 tox	HT1080NT lethal	MCF10A rerep	HT1080 IDH1KD tx	KB-V1 cytotox	SW480 rerep
CCOc1ccc(S(=O)(=O)N2CCN(Cc3nc4ccc(C)cc4o3)CC2)cc1	i	·	·	·	i	·
CCOC(=O)c1sc(NS(=O)(=O)c2ccccc2)nc1C	i	-12%	-1%	1%[9.24 µM]	i	13%
COc1cccc(C(=O)NCC(c2ccco2)N2CCOCC2)c1 (configuration not stated)	i	-4%	-12%	2%	i	?
CCOc1ccccc1C1CC(=O)Oc2c1c(=O)n(C)c1ccccc21 (configuration not stated)	i	·	·	·	i	·
CCOc1ccc(-c2noc(CSc3nnc(Cc4ccccc4)n3-c3cccc(C)c3)n2)cc1	i	·	·	·	?	·
Nc1c(C(=O)OCC2CCCO2)c2nc3ccccc3nc2n1-c1ccc2c(c1)OCCO2 (configuration not stated)	i	-14%	?	-6%	i	2%
Cc1cc(=O)[nH]c2ccc(Cl)cc12	2.3µM*	4%	0%	2%	?	-3%
CCCCn1c(C)nc2cc(S(=O)(=O)N3CCOCC3)ccc21	i	-2%	0%	0%	i	4%
O=C(/C=C/[C@H]1O[C@@H](n2cnc3c(NC(=O)c4ccccc4)ncnc32)[C@H](O)[C@@H]1O)NCc1ccc2c(c1)OCO2	i	23%	·	17%	i	·
CCC(C(=O)N1CCCCCC1)n1nc(C)n2c(cc3occc32)c1=O (configuration not stated)	i	-5%	-1%	-1%	i	29%
Clc1ccccc1-c1nnc2sc(-c3ccc4c(c3)OCO4)nn12	21µM*	?	?	?	8.2µM*	6.5µM*
Cc1ccc(-n2c(SCC(=O)NCc3ccco3)nnc2-c2cccnc2)c(C)c1	i	23%	8%	13%	21µM*	20%
Cc1ccc(S(=O)(=O)N2C[C@@H]3[C@H]4CC[C@H](C4)[C@@H]3[C@@H](C)[C@H]2c2ccn(Cc3ccccc3)c2)cc1	i	?	14%	-14%	i	1%
CCn1c(SCC(=O)Nc2nc(-c3ccccc3)cs2)nnc1-c1ccccc1	i	?	3%	?	18µM*	-16%
Cc1nn(Cc2c(F)c(F)c(F)c(F)c2F)c(C)c1NC(=O)c1ccc(COc2ccc(Cl)cc2Cl)o1	?	?	?	?	18µM*	?
O=C(N[C@H]1CCC(=O)N(CCSc2ccc(Br)cc2)CC1)OCc1ccccc1	?	?	4%	?	21µM*!	3%
Cn1c(NN)nc2sc3c(c2c1=O)CC(C)(C)OC3	i	?	-3%	13µM*	i	0%
Cc1ccc(C(=O)Nc2nc(C(N)Cc3ccc(C(F)(F)F)cc3)cs2)cc1 (configuration not stated)	i	?	·	16µM*	i	·
COc1ccc(NC(=O)CN(C)C(=O)c2ccc(OCc3ccccc3)c(OC)c2)cc1	i	6%	5%	-2%	?	-5%
CC1(C)CC(=O)C=C(NCc2cccc(C(F)(F)F)c2)C1	i	-1%	-5%	0%	?	9.2µM*
COc1cccc(C2NC(=S)NC(C)=C2C(=O)c2ccccc2)c1OC (configuration not stated)	1.8µM*	2.3µM*	?	1.5µM*	?	5.8µM*
O=C(COc1ccc(Cl)cc1)Nc1nc(-c2cccs2)cs1	i	-1%	13µM*	-11%	i	-2%
Cc1cccc(Cl)c1NC(=O)N1CCCN(c2nc3ccc(Cl)cc3s2)CC1	?	?	11%	-23%	?	1%
CC(=NCCc1c(C)[nH]c2ccc(C)cc12)C1=C(O)CC(c2ccccc2)CC1=O (configuration not stated)	5.8µM*	-29%	2.3µM*	8.2µM*	5.8µM*	6.5µM*
Cc1ccc(C(=O)c2ccccc2C(=O)OCC(=O)Nc2cccc([N+](=O)[O-])c2)cc1	i	1%	18%	0%	23µM*	2%
SMILES	KB-3-1 tox	HT1080NT lethal	MCF10A rerep	HT1080 IDH1KD tx	KB-V1 cytotox	SW480 rerep
CCCCn1c(=O)cc(O)c2ccccc21	i	-2%	-1%	-1%	i	2%
Cc1nc(NS(=O)(=O)c2ccccc2)sc1C(C)(C)C	i	-3%	-1%	-1%	18µM*	-138%
O=C(Nc1ccc(F)cc1)c1cccc(N2C(=O)C3C4CCC(C4)C3C2=O)c1 (configuration not stated)	?	3%	-2%	-1%	10µM*	1%
O=C(CSc1ncnc2c1oc1ccccc12)Nc1cccc(F)c1	i	-12%	?	-16%	i	-3%
Cc1cc(N=Cc2c(O)ccc3ccccc23)no1	i	?	12%	?	?	-4%
CCn1c(CCNC(=O)c2ccc(Cl)c(Cl)c2)nnc1SCCOc1ccc(OC)cc1	21µM*	?	-1%	?	5.8µM*	-1%
COc1nc(Cl)cn(-c2ccc(C)cc2)c1=O	i	9%	-5%	5%	i	-6%
CC(C)(C)C1CCC(OCC(O)CN2CCN(c3ccccn3)CC2)CC1 (configuration not stated)	?	?	?	?	16µM*	8%
Nc1ccc2c(c1)COc1ccccc1O2	i	-13%	3%	-10%	18µM*	-3%
O=C(Nc1ccc(Cl)cc1C(=O)NCC1CCCO1)c1ccc(Cl)cc1Cl (configuration not stated)	i	2%	?	5%	10µM*	-63%
COc1cc(CNC2CCCC2)cc(Cl)c1OCc1ccccc1F	i	?	2%	13µM*	23µM*	-6%
CC(=O)c1ccc(N2CCN(C(=O)C3CCN(S(=O)(=O)c4cccc5nonc45)CC3)CC2)cc1	i	·	·	·	i	·
COc1ccc(O)c(C(=O)c2cc(C(=O)NCCc3ccccc3)c(=O)n(CCc3ccccc3)c2)c1	i	3%	6%	1%	2.1µM*	1%
O=C(N/C=N/OCc1ccc(Cl)cc1Cl)NOCc1ncc(C(F)(F)F)cc1Cl	?	?	?	26µM*	i	2%[9.22 µM]
Cc1cc(C(=O)NC2CCCc3c2cnn3-c2ccc(C)c(C)c2)nc(C)n1 (configuration not stated)	i	-1%	8%	-19%	?	-21%

Screening data deposited in PubChem by National Center for Advancing Translational Sciences (NCATS).
